GPR151 activ: activates the human receptor GPR151; Q8TDV0; PathHunter beta-arrestin GPR151 cells, luminescence; activation, % at 11.2 µM; 650,000 tested, 1% active; AID 1508602; in the data active = activation above about 4.9%;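 note: 0% = median of compound wells and 100% = cells with positive control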
Target sequence (Q8TDV0 whole entry, looked up): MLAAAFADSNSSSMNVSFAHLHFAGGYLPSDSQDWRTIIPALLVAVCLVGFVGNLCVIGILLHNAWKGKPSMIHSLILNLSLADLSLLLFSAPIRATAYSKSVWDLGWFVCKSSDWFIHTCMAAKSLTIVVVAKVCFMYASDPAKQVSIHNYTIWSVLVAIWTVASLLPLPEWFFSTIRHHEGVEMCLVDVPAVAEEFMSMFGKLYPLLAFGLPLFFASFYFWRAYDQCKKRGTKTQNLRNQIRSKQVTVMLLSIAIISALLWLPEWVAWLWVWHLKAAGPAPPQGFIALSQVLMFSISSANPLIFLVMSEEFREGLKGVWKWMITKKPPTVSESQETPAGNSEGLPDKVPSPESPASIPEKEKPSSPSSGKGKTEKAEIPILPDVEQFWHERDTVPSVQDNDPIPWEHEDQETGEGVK
MITF inh: blocks human microphthalmia-associated transcription factor. AlphaScreen MITF homodimerization, bead proximity signal. 650,000 tested, 0.91% active. inhibition, % at 2.6 µM. O75030; in the data active = inhibition above about 50%;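 note: 0% = vehicle wells with protein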
TEAD-YAP block: TEAD-YAP interaction inhibition. AID 1259422. 640,000 tested, 1.4% active. inhibition, % at 9.12 µM. HEK-TIYL cells, TEAD-Gal4/YAP UAS-luciferase luminescence; in the data active = inhibition above about 32%;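 note: 0% = median of test compound wells and 100% = reference inhibitor wells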
FBW7 activator: activators of human E3 ligase FBW7. Q969H0. AlphaScreen FBW7–phospho-cyclin E peptide binding, activator screen. normalized activity (activation), % at 26.1 µM. 650,000 tested, 0.13% active. AID 1259310; in the data active = normalized activity above about 1.9%;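 note: purified mutant Fbw7 with reduced substrate affinity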
GPR151 conf act: human GPR151 activation, confirmation screen; shares compounds with GPR151 activ; GPR151 PathHunter beta-arrestin cells, luminescence, 90 min; % of EA-reagent control over plate median; activation, % at 11.2 µM; 6,700 tested, under 10 active;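 active = mean percent activation across replicates above the confirmation screen cutoff of 4.91%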
GPR119 ag: counter-screen for GPR151 activators: effect on human GPR119 | activation, % at 11.2 µM | 6,700 tested, 0.3% active | GPR119 PathHunter beta-arrestin cells, luminescence, 90 min; 0 = compound-well median, 100 = enzyme-acceptor control | AID 1508611 | shares compounds with GPR151 activ;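 active = mean percent activation in the counterscreen above 29.09%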;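 note: counterscreen on off-target GPR119 to flag nonselective hits from the GPR151 activator screen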
An asterisk follows results filed as active. A selection: hits, their analogues and other compounds. The true share with any hit is near 3.4%.

How did Cc1cccc(NC(=O)c2sc3nc(C)nc(N4CCOCC4)c3c2C)c1 do in these assays?
GPR151 activ: 1; MITF inh: 9; TEAD-YAP block: -9; FBW7 activator: 0

What do the screens show for `COc1ccc(C2(CC(=O)N3CC[C@@H](O)C3)CC(=O)N(CCC(C)C)C2=O)cc1` (stereo partly specified)?
GPR151 activ: 6.7*; MITF inh: 2; TEAD-YAP block: 8; FBW7 activator: 1; GPR151 conf act: 0; GPR119 ag: 3

How did C=CCn1c(SCC(=O)NC2CCCCC2)nnc1-c1cccc([N+](=O)[O-])c1 do in these assays?
GPR151 activ: 1; MITF inh: 1; TEAD-YAP block: 1; FBW7 activator: 0

How did O=C1NC(c2ccco2)Nc2sc3c(c21)CCCC3 (stereo unspecified) do in these assays?
GPR151 activ: 1; MITF inh: 14; TEAD-YAP block: -7; FBW7 activator: 0

What do the screens show for `COc1cccc(OCCSC2=NCCS2)c1`?
GPR151 activ: -2; MITF inh: -9; TEAD-YAP block: -51; FBW7 activator: 0

What do the screens show for `c1ccc2[nH]c(CNc3ncnc4nc(Nc5ccc(-n6ccnc6)cc5)[nH]c34)nc2c1`?
GPR151 activ: 0; MITF inh: 8; TEAD-YAP block: -10; FBW7 activator: 0

What do the screens show for `Cc1ccc(-n2c(C)cc(C=C3C(=O)NC(=O)NC3=O)c2C)cc1`?
GPR151 activ: 8.6*; MITF inh: 8; TEAD-YAP block: 8; FBW7 activator: 0; GPR151 conf act: 0; GPR119 ag: -5

Results for CCN(CC)Cc1c(C(=O)N/N=C/c2cccc([N+](=O)[O-])c2)nnn1-c1nonc1N ?
GPR151 activ: 9.9*; MITF inh: -11; TEAD-YAP block: -10; FBW7 activator: 0; GPR151 conf act: 0; GPR119 ag: -1

Results for N/C(=N\N=C\c1ccc2c(c1)OCO2)SC1CC(=O)N(c2cccc([N+](=O)[O-])c2)C1=O (stereo unspecified) ?
GPR151 activ: 0; MITF inh: 13; TEAD-YAP block: 5; FBW7 activator: 0

What do the screens show for `CN1CCC(=NNC(=O)c2ccc(CN3c4cccc5cccc(c45)S3(=O)=O)cc2)CC1`?
GPR151 activ: 6.0*; MITF inh: 2; TEAD-YAP block: 1; FBW7 activator: 0; GPR151 conf act: -1; GPR119 ag: 1

How did Cc1cc(-c2ccccc2)n(-c2cc(Nc3ccccc3)ncn2)n1 do in these assays?
GPR151 activ: 5.1*; MITF inh: 5; TEAD-YAP block: 0; FBW7 activator: 0; GPR151 conf act: 1; GPR119 ag: 6

What do the screens show for `CCOc1ccccc1N(CC(=O)N=Nc1c(O)[nH]c2ccccc12)S(C)(=O)=O`?
GPR151 activ: -1; MITF inh: 13; TEAD-YAP block: 7; FBW7 activator: 0

What do the screens show for `CCOC(=O)C1C(=O)NC(SCC(=O)Nc2ccc(Br)cc2)=C(C#N)C1c1ccccc1OCC` (stereo unspecified)?
GPR151 activ: 8.5*; MITF inh: -11; TEAD-YAP block: -6; FBW7 activator: 0; GPR151 conf act: 0; GPR119 ag: 11

Results for COc1ccc(-n2nnc3c(N4CCN(C(=O)Cc5ccc(Cl)cc5)CC4)ncnc32)cc1 ?
GPR151 activ: 5.5*; MITF inh: 1; TEAD-YAP block: 0; FBW7 activator: 0; GPR151 conf act: 0; GPR119 ag: -3

Results for Cc1ccc2oc(-c3cccc(NC(=S)NC(=O)c4ccc(Cl)cc4)c3C)nc2c1 ?
GPR151 activ: 5.3*; MITF inh: 2; TEAD-YAP block: -32; FBW7 activator: 0; GPR151 conf act: 0; GPR119 ag: 4

What do the screens show for `COc1ccc(C(=O)NC(=S)NC2CCS(=O)(=O)C2)cc1` (stereo unspecified)?
GPR151 activ: 0; MITF inh: 38; TEAD-YAP block: 2; FBW7 activator: 0

What do the screens show for `O=C(c1ccccc1)c1ccc(C(=O)N2CCCCC2)o1`?
GPR151 activ: 6.7*; MITF inh: -6; TEAD-YAP block: -57; FBW7 activator: 0; GPR151 conf act: -1; GPR119 ag: -7

Results for COC(=O)C1=C(C)NC2=C(C(=O)CC(C)(C)C2)C1c1ccc(-c2ccccc2)cc1 (stereo unspecified) ?
GPR151 activ: -1; MITF inh: -3; TEAD-YAP block: 4; FBW7 activator: 0

How did Cc1ccc(N=Cc2ccccc2O)cc1C#N do in these assays?
GPR151 activ: 5.6*; MITF inh: 10; TEAD-YAP block: 11; FBW7 activator: 0; GPR151 conf act: 0; GPR119 ag: 10

Results for Cc1ccc(NC(=O)c2cc3c(CO)cnc(C)c3oc2=N)cc1C ?
GPR151 activ: 0; MITF inh: 4; TEAD-YAP block: 6; FBW7 activator: 0

Results for CCN(CC)c1ccc(C(NC(=O)C(C)C)c2cc(Cl)c3cccnc3c2O)cc1 (stereo unspecified) ?
GPR151 activ: -2; MITF inh: 8; TEAD-YAP block: 1; FBW7 activator: 0

How did Cc1c(Cl)cccc1NC(=O)C(=O)NCCO do in these assays?
GPR151 activ: 5.2*; MITF inh: -2; TEAD-YAP block: -11; FBW7 activator: 0; GPR151 conf act: 0; GPR119 ag: 3

What do the screens show for `CC(=O)NCCSCc1cc2cccc3c2n(c1=O)CCC3`?
GPR151 activ: 6.3*; MITF inh: 9; TEAD-YAP block: -11; FBW7 activator: 0; GPR151 conf act: -1; GPR119 ag: -8

What do the screens show for `O=C(Nc1c(C(=O)Nc2ccccc2Cl)cnn1-c1ccccc1)c1cccs1`?
GPR151 activ: 3; MITF inh: -5; TEAD-YAP block: -14; FBW7 activator: 0

How did COc1ccccc1CNc1ccccc1SC do in these assays?
GPR151 activ: 0; MITF inh: -17; TEAD-YAP block: 4; FBW7 activator: 0

Results for CCCOc1ccc(NC(=O)C2CC(=O)N(CC)C(=Nc3ccc(C)c(C)c3)S2)cc1 (stereo unspecified) ?
GPR151 activ: 7.3*; MITF inh: 8; TEAD-YAP block: -3; FBW7 activator: 0; GPR151 conf act: 3; GPR119 ag: 13

How did O=c1c(-c2ccccc2)[n+]([O-])c2ccccc2n1OCc1ccccc1[N+](=O)[O-] do in these assays?
GPR151 activ: 6.0*; MITF inh: 12; TEAD-YAP block: 8; FBW7 activator: 0; GPR151 conf act: 2; GPR119 ag: 6

What do the screens show for `O=C(/C=C/c1ccco1)N1CCN(c2ccc(-c3ccccn3)nn2)CC1`?
GPR151 activ: -1; MITF inh: 49; TEAD-YAP block: -5; FBW7 activator: -1

Screening results as filed in PubChem.
